PubChem BioAssay AID1032 (The Scripps Research Institute Molecular Screening Center, 2008)
Screen size: about 200,000 compounds; about 670 (0.34%) were called active. What follows is part of a selection rich in actives, with near analogues and random picks from the rest. Unmarked numbers belong to inactive results. Rule as the data show it: active = activation above about 22%; inactive = the rest.

target: Peroxisome proliferator-activated receptor gamma (Homo sapiens) (UniProt P37231); experiment: compounds enhancing SRC-2 coactivator binding to PPARgamma – biochemical, HTS, primary screen (AID 1032); details: PPARgamma LBD-SRC-2 recruitment, at 8 µM, stronger effect = higher value;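 also: 0% = vehicle and 100% = reference agonist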
Sequence (P37231 whole entry, looked up, the tested form may be a part): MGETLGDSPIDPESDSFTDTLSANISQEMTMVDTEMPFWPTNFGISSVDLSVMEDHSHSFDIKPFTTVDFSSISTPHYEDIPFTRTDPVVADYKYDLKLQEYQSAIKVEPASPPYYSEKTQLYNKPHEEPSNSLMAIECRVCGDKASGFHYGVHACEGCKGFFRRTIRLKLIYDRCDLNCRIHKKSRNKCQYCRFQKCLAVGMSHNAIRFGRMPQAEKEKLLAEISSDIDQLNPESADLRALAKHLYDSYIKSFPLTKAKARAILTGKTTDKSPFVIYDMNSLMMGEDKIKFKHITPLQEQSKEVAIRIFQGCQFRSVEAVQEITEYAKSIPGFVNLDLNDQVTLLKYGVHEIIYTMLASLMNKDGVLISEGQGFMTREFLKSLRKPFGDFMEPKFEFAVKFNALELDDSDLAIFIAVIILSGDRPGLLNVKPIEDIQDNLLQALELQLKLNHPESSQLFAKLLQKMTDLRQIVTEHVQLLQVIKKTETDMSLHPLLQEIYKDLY

| SMILES | activation |
| --- | --- |
| COC(=O)c1[nH]c2ccccc2c1NC(=O)CN1CCCc2ccccc21 | -0.25% |
| c1ccc(CSc2ncnc3c2sc2nc(N4CCOCC4)c4c(c23)CCCC4)cc1 | 96% (active) |
| Cc1ccc(-c2nc(C)sc2CC(=O)OCC(=O)Nc2c(F)cccc2F)cc1 | 5.36% |
| CCc1nnc(NS(=O)(=O)c2ccc(N=Cc3c(C)[nH]n(-c4ccc(C)cc4)c3=O)cc2)s1 | 12.6% |
| CSc1c(SCc2ccccc2)cnn(Cc2ccccc2)c1=O | 28% (active) |
| O=C1OC(/C=C/c2ccccc2)=NC/1=C/c1ccco1 | 8.63% |
| O=C(Cc1ccc(Br)cc1)N1CCN(c2ccccn2)CC1 | 4.3% |
| CN1CCN(C(c2cc3cc4c(cc3[nH]c2=O)OCCO4)c2nnnn2C2CCCC2)CC1 (stereo not drawn) | 4.65% |
| CCCOc1ccc(N/C=C/C(=O)C(C)(C)C)cc1 | -1.64% |
| Cc1cc(C)c2c(c1)cc(C)c1nnc(SCC(=O)Nc3cc(C)on3)n12 | 26.5% (active) |
| C=CCC(C(=O)c1ccccc1)[N+](C)(C)CC=C (stereo not drawn) | 1.14% |
| CCC(CC)C(=O)Nc1ccc(S(=O)(=O)Nc2nccs2)cc1 | -6.57% |
| Cc1cccc2cc(C#N)c(N3CCCC3)nc12 | -7.68% |
| Cc1ccc(-n2[nH]c(C)c(/C=N/N3C(=O)c4cccc5cccc(c45)C3=O)c2=O)cc1 | 6.04% |
| CC(=O)c1sc2nc(SCC(=O)N3CCCCC3)[nH]c(=O)c2c1C | 27.8% (active) |
| Cc1cccc(NC(=O)Cn2c(=O)n(Cc3ccccc3)c(=O)c3c(C)c(C)sc32)c1 | 3.34% |
| N#Cc1ccc(-c2ccc(F)cc2)nc1Sc1ccccc1 | 3.38% |
| COc1ccc(OCc2n[nH]c(=S)n2N)cc1 | 4.69% |
| Cc1ccc(-c2csc(SCC(=O)Nc3cc(C)on3)n2)cc1 | -2.51% |
| COc1ccc(Cl)cc1C(=O)NCc1cn(C)nc1C | 8.12% |
| COC(=O)Cn1c(=NC(=O)c2cc(OC)c(OC)c(OC)c2)sc2cc(OC)ccc21 | -0.43% |
| COc1ccc2c(Cl)c(-c3nnco3)sc2c1 | 22.3% (active) |
| O=C(CSCc1cccs1)N1CCCC1 | -3.94% |
| CC(=O)n1c(C=Nc2ccccc2)c(O)c2ccccc21 | 18.1% |

| SMILES | activation |
| --- | --- |
| O=C(Cc1ccccc1)N1CCN(S(=O)(=O)c2ccc([N+](=O)[O-])cc2)CC1 | 7.91% |
| CC(CC(=O)Nc1ccccc1)n1ccnc1 (stereo not drawn) | 8.08% |
| O=C1c2cccc(OCC(=O)N3N=C(c4cccs4)CC3c3ccc(F)cc3)c2CCN1Cc1ccccc1 (stereo not drawn) | 0.84% |
| Cc1n[nH]c(=S)n1/N=C/c1ccc(Br)o1 | 6.61% |
| CCOC(=O)N1CCC(=NNC(N)=O)CC1 | 3.39% |
| COC(=O)c1[nH]c2ccccc2c1NS(=O)(=O)c1ccc(OC)cc1OC | 13.7% |
| Cn1c(N)cc(-c2ccc(F)cc2)c(C#N)c1=O | 1.85% |
| COCC(=O)Nc1ccc(Br)cc1 | 0.8% |
| CN1CCN(CCC(=O)N/N=C/C=C2\N(C)c3ccccc3C2(C)C)CC1 | 10% |
| CN(C)CCOc1ccc(Cl)cc1C(C)(C)C | 3.96% |
| Cc1c(Cc2ccccc2)c(=O)oc2cc(OCC(N)=O)ccc12 | 4.43% |
| Cc1cc(NC(=O)CSc2nnc(Nc3ccccc3F)s2)no1 | 0.38% |
| O=C(NCc1ccco1)c1cc(-c2cccnc2)nc2ccc(Cl)cc12 | 8.92% |
| O=C(CS(=O)(=O)c1ccccc1)Nc1ccc(S(=O)(=O)Nc2ccccn2)cc1 | -6.08% |
| O=C(CSc1cccc2cccnc12)N/N=C/c1cccnc1 | 27.4% (active) |
| COc1ccc(CC(NC(C)=O)C(=O)NC2CCN(C(=O)c3ccc(OC)c(OC)c3)CC2)cc1OC (stereo not drawn) | -1.68% |
| CC1CC(C)CN(C(=O)CSc2ccsc2[N+](=O)[O-])C1 (stereo not drawn) | 0.24% |
| Cc1scc(C(=O)NNC(=S)NCc2ccccc2)c1C | -7.7% |
| Cc1ccc(C(=O)COC(=O)CCN2C(=O)C3C4CC(C(Br)C4Br)C3C2=O)cc1 (stereo not drawn) | 3.47% |
| O=C(Nc1ccc(N2CCN(C(=O)C3CC3)CC2)cc1)c1cccs1 | 4.68% |
| COC(C(=O)Nc1ccc(S(=O)(=O)Nc2ccc(C)c(C)c2)cc1)c1ccccc1 (stereo not drawn) | -10.9% |
| CCOC(=O)N1CCC(NC(=O)COc2cc(=O)n(C)c3ccccc23)CC1 | -4.54% |
| Cc1ccc(CNC(=O)CC2Sc3ccccc3NC2=O)cc1 (stereo not drawn) | 0.66% |
| O=C(c1ccc(F)cc1)N1CCC(n2nnc3ccccc32)CC1 | -10.4% |

| SMILES | activation |
| --- | --- |
| COc1cccc(NCCC(=O)c2cccc([N+](=O)[O-])c2)c1 | 7.36% |
| Oc1oc(-c2ccccc2Br)nc1/C=N/c1ccccn1 | 7.3% |
| COc1cc2c(cc1OC)C(Nc1ccc(S(N)(=O)=O)cc1)=NC(C)(C)C2 | 77.9% (active) |
| O=C(COC(=O)c1ccncc1)c1ccccc1 | -2.8% |
| COc1cc(C2C(C(=O)c3ccc(C)o3)=C(O)C(=O)N2CCc2ccccc2)ccc1O (stereo not drawn) | 0.21% |
| OCC1(CCc2ccccc2)CCN(Cc2ccc3nsnc3c2)CC1 | 39.5% (active) |
| CCN(/N=C/c1ccc(N(C)C)cc1)c1nc2ccccc2[nH]1 | 23% (active) |
| CCOC(=O)/C=c1\s/c(=C\c2ccc(C#N)cc2)c(=O)n1CC(=O)Nc1cccc(C)c1C | 2.46% |
| CC(=O)c1ccc(-n2nnnc2SCC(=O)N2CCN(C(=O)c3ccco3)CC2)cc1 | -5.53% |
| CCC(=O)OCCNc1nc(-c2ccccc2)nc2ccccc12 | 0.25% |
| COc1ccc(C(=O)NCc2nnc(SCCOc3ccccc3)n2C)cc1 | 0.32% |
| Cn1c(=O)cc(SCC(=O)N2CCN(C(=O)c3ccco3)CC2)c2ccccc21 | 40.5% (active) |
| O=C(CN(C(=O)c1csnn1)c1cccc(F)c1)NCc1ccc(F)cc1 | -2.69% |
| CC(=O)Nc1ccc(Nc2c([N+](=O)[O-])cc(S(C)(=O)=O)cc2[N+](=O)[O-])cc1 | 6.76% |
| Cc1cccn2c(CN(C)C3CCCc4ccccc43)c(C(=O)N3CCOCC3)nc12 (stereo not drawn) | -1.89% |
| O=C(Oc1ccccc1)Oc1ccc2c(c1)oc(=O)c1ccccc12 | 48.7% (active) |
| O=c1oc(/C=C/c2ccccc2)nc2ccccc12 | -0.23% |
| CCCCOC(=O)c1ccc(NC(c2ccc(C)cc2)P(=O)(OC)OC)cc1 (stereo not drawn) | 7.71% |
| COc1ccc(CC(=O)N2N=C(C)CC2(O)C(F)(F)F)cc1 (stereo not drawn) | 4.95% |
| COCCNC(=O)Cn1cc(C(=O)c2cccs2)c2ccccc21 | -7.11% |
| O=C(Nn1cnnc1)c1ccc([N+](=O)[O-])cc1 | 8.86% |
| O=C(NCc1nnc(SCC(=O)N2CCC(Cc3ccccc3)CC2)o1)c1ccco1 | 0.71% |
| CSc1ccccc1C(=O)NCc1ccccc1 | -5.42% |
| O=C(CNS(=O)(=O)c1ccccc1)NCC(=O)OCc1ccccc1F | -5.13% |

| SMILES | activation |
| --- | --- |
| N#Cc1c(-c2ccc(F)cc2)cc(C2CC2)nc1SCC(=O)c1cccs1 | 1.68% |
| Fc1ccc(COc2cccc(-c3n[nH]c(=S)o3)c2)cc1 | 44.9% (active) |
| Cc1ccc(-c2nc(C)sc2CC(=O)O)cc1 | -0.57% |
| CCc1ccc(NC(=O)C(C)OC(=O)/C=C/c2cccc([N+](=O)[O-])c2)cc1 (stereo not drawn) | 2.51% |
| CCOC(=O)N1CCN(c2cc(C)c([N+](=O)[O-])cc2F)CC1 | -3.32% |
| CC(=O)Oc1ccc2c(C)c(CC(C)O)c(=O)oc2c1 (stereo not drawn) | -8.79% |
| O=C(OCC1O[C@@H](OC(=O)c2cc(O)c(O)c(O)c2)[C@@H](OC(=O)c2cc(O)c(O)c(O)c2)[C@@H](OC(=O)c2cc(O)c(O)c(O)c2)[C@@H]1OC(=O)c1cc(O)c(O)c(O)c1)c1cc(O)c(O)c(O)c1 (stereo partly drawn) | 27.6% (active) |
| COc1cccc(NC(=O)C(Sc2nc3ccccc3c(=O)n2CC(C)C)c2ccccc2)c1 (stereo not drawn) | 1.13% |
| COC(=O)Cn1cc(C(=O)c2cccs2)c2ccccc21 | 25.2% (active) |
| CCOC(=O)c1ccc(NC(=S)N2CCCC2)cc1 | -1% |
| Cc1cccc(OCc2nnc(SCC(=O)N3CCN(C(=O)c4ccco4)CC3)n2C)c1C | 4.26% |
| CCOC(=O)C1CCN(C(=O)Cn2cc(C#N)c3ccccc32)CC1 | 3.64% |
| COc1ccc(C(=O)Nc2ccc3nc(N4CCCCC4)cc(C)c3c2)cc1OC | 4.19% |
| Cc1ccc(NC(=O)CCOc2ccccc2)cc1S(=O)(=O)Nc1ccccc1Cl | 3.41% |
| COc1cc(C(=S)N2CCOCC2)ccc1O | 5.98% |
| CSc1nc(N)c(C#N)c(-c2ccccc2Cl)c1C#N | -6.37% |
| COc1cc2c(cc1O)C(SC)=NC(C)(C)C2 | 1.5% |
| Cn1c(-c2sc3cc(C(F)(F)F)cnc3c2-c2ccccc2)n[nH]c1=S | 49.1% (active) |
| CCOc1ccc(CCNC(=O)CSc2cc(=O)n(C)c3ccc(Cl)cc23)cc1OCC | 18.7% |
| O=C(CSc1ncnc2c1nnn2Cc1ccc(F)cc1)NC1CCCC1 | 11.8% |
| CN(C)S(=O)(=O)c1cccc(NC(=S)NCc2ccc3c(c2)OCO3)c1 | 4.42% |
